# Test results published in the supplement of paper PMC4206461.
# System: Pseudomonas aeruginosa PA14 wild type
# Assay: respiration area under curve with compound as sole nitrogen source, 24 h (OmniLog AUC (arbitrary units)); higher = more respiration / better utilisation as nitrogen source
# Protocol: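 Biolog Phenotype MicroArray plates PM6-PM8: each di/tripeptide is the sole nitrogen source (IF-0 medium with succinate/ferric citrate and dye mix A). Tetrazolium reduction was read in the OmniLog every 15 min for 24 h at 37°C and summarised as area under the respiration curve (arbitrary units). The paper counts values below 2000 as no respiration and above 8000 as solid respiration. Replicate datasets are averaged.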
row,SMILES,respiration area under curve
1,CC(C)C[C@H](NC(=O)CNC(=O)CN)C(=O)O (plate: PM8),10400 (active)
2,CC(C)C[C@@H](NC(=O)CNC(=O)CN)C(=O)O (plate: PM8),5880 (active)
